Experimental data taken from PubChem BioAssay AID1578 (Sanford-Burnham Center for Chemical Genomics, 2009).
In all, about 290,000 compounds went through this assay and about 3,000 (1%) were called active. Many of the other results were omitted from the sample, so actives are more common in it than they were. A number with no mark means an inactive call. Rule as the data show it: active = inhibition mostly above about 36% (no sharp cut-off); inactive = mostly below about 34%.

assay: inhibition of NOD1-driven NF-kB reporter – cell-based, luminescence, uHTS, primary screen (AID 1578); conditions: NOD1-driven NF-kB luciferase reporter cells, at 4 µM, stronger effect = higher value;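 also: HEK-293T reporter cells stimulated with the NOD1 agonist gamma-tri-DAP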

Row | SMILES | inhibition
1 | O=C(NCc1ccccc1OC(F)(F)F)C1CCC(=O)N(Cc2ccccn2)C1 (centres undefined) | -8%
2 | COc1cc(C(=O)Nc2scc(-c3ccccc3)c2C(=O)O)cc(OC)c1OC | -21.1%
3 | N#Cc1ccc(N2CCCC2C(=O)O)c([N+](=O)[O-])c1 (centres undefined) | 6.2%
4 | Cc1nnc(SCC(=O)NNC(=O)c2ccc(Br)cc2)n1C | -33.3%
5 | O=C(NC1CCCCC1)c1ccc(S(=O)(=O)c2ccccc2)cc1 | 18%
6 | O=C(N/N=C/C=C\c1ccccc1[N+](=O)[O-])c1ccncc1 | -7.4%
7 | Clc1ccc(-c2nc3n(n2)Cc2ccccc2-3)cc1 | -7.2%
8 | CC(=O)c1cccc(CN2CCN(C3CCCCC3)C(CCO)C2)c1 (centres undefined) | -6.2%
9 | CC(Cl)C(=O)N1c2ccccc2CCc2ccccc21 (centres undefined) | 19.8%
10 | Cc1ccc(-c2c[n+]3c(n2-c2ccccc2)CCC3)cc1 | 25.4%
11 | COC(=O)c1sc(SC)c(S(=O)(=O)C(C)C)c1N/N=C(\C#N)C(=O)c1ccccc1 | -8.9%
12 | CC(=O)c1ccc(OCC(=O)NC(=O)NC2CCCCC2)cc1 | 6.2%
13 | CC(C)CCN1CCN(Cc2cccc3nonc23)CC1CCO (centres undefined) | -23.9%
14 | Cc1c(C)c2ccc(OCC(=O)NC(Cc3ccc(Cl)cc3)C(=O)O)cc2oc1=O (centres undefined) | -25%
15 | O=S(=O)(CC(CN1CCCC1)N1CCCC1)c1ccc2ccccc2c1 (centres undefined) | 51.2% (active)
16 | O=C(O)CCC(=O)N1N=C(c2ccco2)CC1c1cccs1 (centres undefined) | -15.2%
17 | COc1cc(OC)cc(-c2nnc(Nc3nc4c(F)cccc4s3)o2)c1 | 21%
18 | COC(=O)CC1(C(=O)OC)Oc2ccc(Br)cc2C(=O)N1c1cc(Cl)cc(Cl)c1 (centres undefined) | -11.1%
19 | Cc1csc(NC(=O)c2ccc(C(=O)Nc3nc(C)cs3)cc2)n1 | 2.7%
20 | CN(C)c1oc(/C=C/c2cccs2)nc1S(=O)(=O)c1ccccc1 | 32.1%
21 | C/C(=N\NC(=S)NCc1ccccc1)c1ccc2ccccc2c1OC(F)F | 48.2% (active)
22 | O=C1CSC(c2cn(-c3ccccc3)nc2-c2ccccc2)N1Cc1ccco1 (centres undefined) | 51.6% (active)

Row | SMILES | inhibition
23 | O=C(Nc1ccc(Cl)cc1)c1cc2c(cc1O)[nH]c1ccccc12 | 43.7% (active)
24 | O=C(Nc1ccc(F)cc1)Nc1cc(OCC(F)(F)F)cc(OCC(F)(F)F)c1 | 84.5% (active)
25 | CCn1c(SCC(=O)Nc2nc(-c3ccccc3)cs2)nnc1-c1ccccc1O | 12.7%
26 | Cc1ccc(C(=O)OC/C(O)=C(\C#N)c2nc3ccccc3[nH]2)cc1S(=O)(=O)N1CCOCC1 | 20.1%
27 | O=C1NC(=O)C2C1C(c1ccccc1)N1C3C(=O)NC(=O)C3C(c3ccccc3)N21 (centres undefined) | 6.2%
28 | C/C(=N\Nc1ncc(Cl)cc1Cl)c1ccccn1 | 103% (active)
29 | COc1cc2[nH]c(=S)nc(NCc3ccc(Cl)cc3)c2cc1OC | -8.3%
30 | O=C(c1ccc(Cl)cc1)N1CCN(CCc2ccccn2)CC1 | -13%
31 | C/C(=N\NC(=O)C1(C)CC1(Br)Br)c1cccc(NC(=O)c2ccc(C)o2)c1 (centres undefined) | 89.8% (active)
32 | Cc1cc(NS(=O)(=O)c2ccc(NC(=S)NC(=O)c3ccncc3)cc2)no1 | -4.1%
33 | CCN1CCN(Cc2ccc(NC(=O)c3ccc(C)c(NC(=O)c4nccn4C)c3)cc2C(F)(F)F)CC1 | 7.7%
34 | CC1=NN(c2ccccc2)C(=O)/C1=C/C=C/c1ccccc1 | 31.6%
35 | FC(F)(F)c1ccc(/C=N/NC(=S)NC2CCCCC2)cc1 | -19.8%
36 | Cc1ccc(N(CCC#N)C(=O)CCl)cc1C | 97.7% (active)
37 | Fc1cnc(N2CCN(c3ccccc3)CC2)nc1N1CCN(c2ccccc2)CC1 | 43.3%
38 | O=C(Nc1sc2c(c1C(=O)O)CCC2)c1ccccc1 | 26.9%
39 | Oc1c(Br)cc(Br)cc1/C=N/NC(=S)N[C@H]1CC2C=CC1C2 (some centres undefined) | 47.8% (active)
40 | CS(=O)(=O)N1CCN(c2ccccc2NC(=S)NC(=O)c2ccccc2[N+](=O)[O-])CC1 | -7.4%
41 | O/N=C/c1cccc[n+]1CCCCCC[n+]1ccccc1/C=N/O | 27.1%
42 | CCOC(=O)c1cnn(-c2nc(C)nc3sc4c(c23)CCC4)c1N | -33%
43 | CCOc1cc(C2Nc3ccccc3NC3=C2C(=O)CC(C)(C)C3)ccc1O (centres undefined) | -14.4%
44 | CCCCN(C(=O)/C=C/c1ccc(OCC(C)C)c(OCC)c1)c1c(N)n(CCC)c(=O)[nH]c1=O | -20.9%

Row | SMILES | inhibition
45 | CC(CN1C(C)CCCC1C)OC(=O)c1ccc(Cl)cc1Cl (centres undefined) | -14.9%
46 | COc1cccc(-n2c(Cn3nc(C(F)(F)F)cc3C)n[nH]c2=S)c1 | 2.3%
47 | CCCCOc1ccc(-c2[nH]ncc2C=O)cc1 | -46%
48 | CC(CCc1ccccc1)NC(=O)CN1CCSc2ccccc21 (centres undefined) | 8%
49 | CCOc1ccc2nc(SCC(=O)NC(=O)C(C)C)sc2c1 | -13.9%
50 | CC(O)[C@H]1CNC(=O)C(=O)N1CCCCC1CCCCC1 (some centres undefined) | -9.4%
51 | CC(=O)NC1(c2ccccc2)CCN(c2cc(C)nc(-c3ccccc3)n2)CC1 | 52.2% (active)
52 | CC(C)c1ccc(/C=N/NC(=O)CC(=O)NCc2ccccc2)cc1 | -41.2%
53 | COc1ccc(OCC(=O)Nc2ccc(S(=O)(=O)N3CCCCCC3)cc2)cc1 | -7.8%
54 | CCOC(=O)Cc1[nH]nc2c1C(c1ccsc1)C(C#N)=C(N)O2 (centres undefined) | -16.3%
55 | CCOC(=O)c1ccc(NC(=O)COc2ccc(S(=O)(=O)NC(C)(C)C)cc2)cc1 | -33.5%
56 | O=[N+]([O-])c1ccc(COc2ccc(-c3[nH]ncc3-c3ccc(Cl)cc3)c(O)c2)cc1 | 5.4%
57 | CNc1ccc(/C=C2\COc3ccccc3C2=O)cc1[N+](=O)[O-] | -7.1%
58 | CCCCCCc1cc2cc(C(=O)Nc3ccccc3)c(=O)oc2cc1O | 34.1%
59 | NC(=O)C1CCN(C(=O)c2ccc3nc(N4CCCCC4)sc3c2)CC1 | -2.5%
60 | COc1ccc(/C=N/NC(=O)CSCc2ccc([N+](=O)[O-])cc2)cc1OC | -10.4%
61 | Cc1cc(C)cc(C(=O)NC2CC(C)(C)NC(C)(C)C2)c1 | -11.3%
62 | COc1ccccc1/C(O)=C(\C#N)c1nc2ccccc2[nH]1 | 5.5%
63 | Cc1ccc(C2(CC(=O)O)CCOC(C)(C)C2)cc1 (centres undefined) | 5.4%
64 | O=C1C2C3C=CC(CO)(O3)C2C(=O)N1c1ccccc1-c1ccccc1 (centres undefined) | 72.3% (active)
